Assay outcomes as filed in PubChem.
aSyn 5UTR act – Activators via SNCA 5'UTR binding, MLPCN; activity score, % (tested at 7.5 µM), hits read low; alpha-synuclein 5'UTR reporter, activators screen; actives 7.1% (n = 300,000); in the data active means activity score below about -60%
Of the large screens only hits and unclear results are named; the others gave an inactive call. Only a sample is shown.

COc1ccc(C(=O)Nc2cc(C)c(NC(=O)c3ccccn3)cn2)cc1	aSyn 5UTR act -77.7
C/C(=N\NC(=O)c1ccco1)c1ccc(-c2ccccc2)cc1	aSyn 5UTR act -126
COCCNC(=O)c1cc(-c2ccc(Cl)c(Cl)c2)on1	aSyn 5UTR act -78
O=C(NC1CCCCC1)c1cc2nc3c(c(C(F)(F)F)n2n1)CCCC3	aSyn 5UTR act -136
CC(C)c1ccc(NC(=O)C2CC3CCC2C3)cc1 (configuration not stated)	aSyn 5UTR act -197
C=CCOc1c(CNc2cccc(C(=O)O)c2)cccc1OC	aSyn 5UTR act -78
CCOC(=O)c1ccc2[nH]c3c(c2c1)CCCCC3=O	aSyn 5UTR act -102
NNc1nc2c(-c3ccc(Cl)cc3)nnn2c2ccccc12	aSyn 5UTR act -92.2
c1ccc(Cn2ccc(-c3cnc(-c4ccccc4)s3)n2)cc1	aSyn 5UTR act -106
Cc1ccc(C(=O)Nc2ccc3c(c2)CCC3)cc1S(=O)(=O)N1CCOCC1	aSyn 5UTR act -108
COc1ccc(C2Nc3ccccc3C(=O)N2c2ccc(C)cc2)cc1Cn1nc(C)c([N+](=O)[O-])c1C (configuration not stated)	aSyn 5UTR act -104.5
O=C(NC1CCCCCC1)c1ccc2c(=O)n3c(nc2c1)CCCCC3	aSyn 5UTR act -72
Cc1csc(NC(=O)c2ccccc2O)n1	aSyn 5UTR act -84
Cc1nc2oc3ccc(Cl)cc3c(=O)c2cc1C(=O)O	aSyn 5UTR act -62
CCc1ccc(NC(=O)Nc2cccs2)cc1	aSyn 5UTR act -169.4
Fc1cccc2sc(N3CCCC3)nc12	aSyn 5UTR act -79
O=[N+]([O-])c1ccc(/C=C/c2ccncc2)cc1	aSyn 5UTR act -71
Cc1nc(/C=C/c2ccccc2)cc(/C=C/c2ccccc2)n1	aSyn 5UTR act -103.6
COc1ccc2c(c1)S/C(=C\C(=O)c1ccncc1)N2C	aSyn 5UTR act -165
O=C(CNC(=O)c1ccccc1Cl)OCC(=O)N1CCc2ccccc21	aSyn 5UTR act -117.0
Cc1ccc(CNC(=O)c2ccc(Cn3cc(-c4ccc(C)cc4)nc3-c3ccncc3)cc2)cc1	aSyn 5UTR act -176.6
Cc1ccc(C(=O)Nc2ccc(C(=O)/C=C/c3cccs3)cc2)cc1	aSyn 5UTR act -201
Cn1c(CNc2ccc(F)cc2)nc2ccccc21	aSyn 5UTR act -123
COc1ccc(OC)c(/C=N\Nc2nccs2)c1	aSyn 5UTR act -65
COC(=O)c1cccc(NC(=O)c2onc3c2CCCC3)c1	none
COc1ccc(NC(=O)/C=C/c2cccc(F)c2)cn1	aSyn 5UTR act -196
CC(=O)Nc1ccc(NC(=O)c2ccccc2S(=O)(=O)c2ccccc2[N+](=O)[O-])cc1	aSyn 5UTR act -81
CCS(=O)(=O)N1Cc2ccccc2CC1C(=O)Nc1ncc(C)s1 (configuration not stated)	aSyn 5UTR act -126
O=C(N/N=C/c1ccccc1Cl)c1n[nH]c2c1CCCC2	none
Oc1csc(Cc2nc(-c3ccccc3F)cs2)n1	aSyn 5UTR act -169
Oc1ccc(-c2csc(-c3ccccc3)n2)cc1O	aSyn 5UTR act -224
COc1cc(CNc2ccc3[nH]c(=O)[nH]c3c2)ccc1OCc1ccccc1	aSyn 5UTR act -86
COc1ccc(-c2cn3c(n2)CCC3)cc1	aSyn 5UTR act -90.9
Oc1c(C2=NCCNC(C(F)(F)F)=C2)ccc2ccccc12	aSyn 5UTR act -193
CC1(C)Cc2c(c(N3CCOCC3)nc3sc(C(=O)Nc4ccccc4)c(N)c23)CO1	aSyn 5UTR act -73.8
Cn1c(O)c(/C=N/NC(=O)c2cc3ccccc3cc2O)c2ccccc21	aSyn 5UTR act -83.5
COc1ccc(OCc2cc(C(=O)N3CCOCC3)no2)c(Cl)c1	aSyn 5UTR act -82
COc1ccc(Nc2oc(-c3ccc(F)cc3)nc2C#N)cc1	aSyn 5UTR act -232.6
O=C(/C=C/c1cnc2ccccc2n1)NC12CC3CC(CC(C3)C1)C2	aSyn 5UTR act -139.6
Nc1nc(-c2ccccc2)nc2sc3c(c12)CCCC3	aSyn 5UTR act -138.7
CCOc1ccc(NC(=O)c2[nH]c(C)c(C(C)=O)c2C)cc1	aSyn 5UTR act -76
Cc1cccc(OCC(=O)Nc2ccc3c(c2)nc2n3CCOC2)c1	aSyn 5UTR act -69
O=C(NC1CCCCC1)c1cc(-c2ccccc2O)on1	aSyn 5UTR act -144.6
CCOc1ccc(N/C=C/C(=O)c2ccc(OC)cc2)c([N+](=O)[O-])c1	aSyn 5UTR act -118
Cc1ccc(NC(=O)Nc2ccc(F)cc2)cc1Cl	aSyn 5UTR act -130
N#C/C(=C\C1CC=CCC1)c1nc2ccccc2[nH]1 (configuration not stated)	aSyn 5UTR act -66
CCc1ccc(NC(=O)c2ccccc2NC(=O)C2CCCO2)cc1 (configuration not stated)	aSyn 5UTR act -244
O=c1c(Cl)c(NCCCO)cnn1-c1nc2ccccc2[nH]1	aSyn 5UTR act -232.0
COc1ccc(-c2nc(CN3CCN(c4cc(C)nc(C)c4)CC3)c(C)o2)c2ccccc12	none
C1CCN=C(Nc2nc3c(s2)CCCC3)CC1	aSyn 5UTR act -139
Cn1c(-c2ccccc2)cnc1SCc1nc2ccccc2c(=O)[nH]1	aSyn 5UTR act -62
CCc1cc2c(=O)n(-c3ccc(C)cc3)cnc2s1	aSyn 5UTR act -148.5
CC(=O)Nc1sc(C)c(C)c1C(=O)Nc1ccc(C)cc1	aSyn 5UTR act -66
O=C(Nc1nnc(CCc2ccccc2)s1)c1ccccc1	aSyn 5UTR act -91
O=[N+]([O-])c1ccc2nc(/C=C/c3ccc(Cl)cc3)[nH]c2c1	aSyn 5UTR act -151
Cn1c(SCc2ccc(C(=O)Nc3nccs3)cc2)nnc1-c1ccccc1	aSyn 5UTR act -102.7
O=c1cc(-c2ccccc2)oc2ccc(O)cc12	aSyn 5UTR act -90
O=C(CCc1nc2ccccc2s1)c1ccccc1	aSyn 5UTR act -85
COc1ccc(-n2cnc3cc(NCc4cccs4)ccc32)cc1	aSyn 5UTR act -69
Cc1cccc(N2C(=O)c3cccc4c(N5CCCCC5)c([N+](=O)[O-])cc(c34)C2=O)c1C	none
O=C(Nc1ccccc1-c1ccccc1)C12CC3CC(CC(C3)C1)C2	aSyn 5UTR act -78
CCSc1nnc(Nc2ccccc2)s1	aSyn 5UTR act -99
O=C(CSc1cccs1)Nc1ccc2ccccc2c1	aSyn 5UTR act -126
O=C(NCCc1ccccc1)c1cnc2sccn2c1=O	aSyn 5UTR act -90
COc1ccc(Cl)cc1NC(=O)c1cnc2sccn2c1=O	aSyn 5UTR act -106
Nc1ccc2oc(-c3ccccc3Cl)nc2c1	none
Oc1ccc(-c2cn3ccccc3n2)cc1O	aSyn 5UTR act -124
Cc1cc(C)c(C(=O)CN2C(=O)NC3(CCCCC3)C2=O)cc1C	aSyn 5UTR act -73.2
O=C(Nc1ccccc1-c1ccccc1)c1ccc(=O)[nH]n1	aSyn 5UTR act -128
CN1/C(=C/C(=O)c2ccc(Cl)cc2)Sc2cc3c(cc21)OCO3	aSyn 5UTR act -160
NC(=O)CSc1nc(-c2ccccc2Cl)ns1	aSyn 5UTR act -121
O=C(Nc1ccccn1)c1ccc2c(c1)S(=O)(=O)c1ccccc1C2=O	aSyn 5UTR act -90
CC(Oc1ccc(Cl)cc1Cl)c1nc(-c2ccccn2)no1 (configuration not stated)	aSyn 5UTR act -128.9
O=C(N/N=C/c1cn(-c2ccccc2)nc1-c1ccc2c(c1)OCCO2)c1ccncc1	aSyn 5UTR act -98.5
O=C(/C=C/c1ccccc1Cl)NCCc1ccccc1	aSyn 5UTR act -176
Nc1ccc(C(=O)n2c3ccccc3c3ccccc32)cc1	none
Cc1ccc(CC(=O)Nc2ccc(Cl)cn2)cc1	aSyn 5UTR act -101.1
